Shown are actives, neighbours in structure and some others; about 0.99% of the full set was active somewhere.
L3MBTL1 block: L3MBTL1 (human) inhibition; Q9Y468; AlphaScreen L3MBTL1–H3K9me1 peptide binding; Potency, µM (top dose mostly 57.1 µM), inactives show at the highest dose activity, negative = inhibition, usual class: inhibitors; 230,000 tested, 0.66% active; AID 485360; also: % is scaled to controls: 0 for no effect and ±100 for the full control effect; nearly all actives have a fitted effect of over 60% in size
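AlphaScreen assay: L3MBTL1 (50 nM final) was preincubated 30 min at room temperature with biotinylated H3(1-15)K9me1 peptide (75 nM final), then 30 min with library compounds; streptavidin donor and nickel chelate acceptor beads (10 ug/mL final) added, 30 min dark.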
BLM helicase inh: Bloom syndrome helicase (human) inhibition | Potency, µM (titrated, usually from 56.1 µM), without a hit: at the top dose activity change, negative = inhibition, actives largely listed as inhibitors | recombinant BLM DNA unwinding, fluorescence dequenching | 350,000 tested, 0.2% active | P54132;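 also: plate controls were vehicle for no effect and no enzyme for full effect; nearly all actives have a fitted effect of over 35% in size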
RECQ1 helicase: blocks DNA unwinding by human RECQ1; P46063; 240,000 tested, 0.54% active; AID 2549; RECQ1 DNA unwinding, red fluorescence kinetic read; Potency, µM (doses to about 57.3 µM), for the others: at the highest dose activity, negative = inhibition, actives largely listed as inhibitors;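 also: plate controls were vehicle for no effect and no enzyme for full effect; nearly all actives have a fitted effect of over 30% in size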
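RECQ1T1 50 nM; forked duplex (20 bp + 30-nt ss tails) 200 nM, ATP 2 mM final; pH 8.0, 2 mM MgCl2, 2.5 ug/ml poly(dI-dC); 15 min compound preincubation; discontinuous kinetic read over 2 h at RT.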
WRN helicase inh: inhibitors of human WRN helicase; Q14191; WRN helicase unwinding, fluorescent forked duplex, kinetic; Potency, µM (series often up to 114 µM), inactives show top-dose activity change, negative = inhibition, usual class: inhibitors; 360,000 tested, 0.46% active; also: % is scaled to controls: 0 for no effect and ±100 for the full control effect; nearly all actives have a fitted effect of over 55% in size
Target sequence (Q14191 whole entry, looked up): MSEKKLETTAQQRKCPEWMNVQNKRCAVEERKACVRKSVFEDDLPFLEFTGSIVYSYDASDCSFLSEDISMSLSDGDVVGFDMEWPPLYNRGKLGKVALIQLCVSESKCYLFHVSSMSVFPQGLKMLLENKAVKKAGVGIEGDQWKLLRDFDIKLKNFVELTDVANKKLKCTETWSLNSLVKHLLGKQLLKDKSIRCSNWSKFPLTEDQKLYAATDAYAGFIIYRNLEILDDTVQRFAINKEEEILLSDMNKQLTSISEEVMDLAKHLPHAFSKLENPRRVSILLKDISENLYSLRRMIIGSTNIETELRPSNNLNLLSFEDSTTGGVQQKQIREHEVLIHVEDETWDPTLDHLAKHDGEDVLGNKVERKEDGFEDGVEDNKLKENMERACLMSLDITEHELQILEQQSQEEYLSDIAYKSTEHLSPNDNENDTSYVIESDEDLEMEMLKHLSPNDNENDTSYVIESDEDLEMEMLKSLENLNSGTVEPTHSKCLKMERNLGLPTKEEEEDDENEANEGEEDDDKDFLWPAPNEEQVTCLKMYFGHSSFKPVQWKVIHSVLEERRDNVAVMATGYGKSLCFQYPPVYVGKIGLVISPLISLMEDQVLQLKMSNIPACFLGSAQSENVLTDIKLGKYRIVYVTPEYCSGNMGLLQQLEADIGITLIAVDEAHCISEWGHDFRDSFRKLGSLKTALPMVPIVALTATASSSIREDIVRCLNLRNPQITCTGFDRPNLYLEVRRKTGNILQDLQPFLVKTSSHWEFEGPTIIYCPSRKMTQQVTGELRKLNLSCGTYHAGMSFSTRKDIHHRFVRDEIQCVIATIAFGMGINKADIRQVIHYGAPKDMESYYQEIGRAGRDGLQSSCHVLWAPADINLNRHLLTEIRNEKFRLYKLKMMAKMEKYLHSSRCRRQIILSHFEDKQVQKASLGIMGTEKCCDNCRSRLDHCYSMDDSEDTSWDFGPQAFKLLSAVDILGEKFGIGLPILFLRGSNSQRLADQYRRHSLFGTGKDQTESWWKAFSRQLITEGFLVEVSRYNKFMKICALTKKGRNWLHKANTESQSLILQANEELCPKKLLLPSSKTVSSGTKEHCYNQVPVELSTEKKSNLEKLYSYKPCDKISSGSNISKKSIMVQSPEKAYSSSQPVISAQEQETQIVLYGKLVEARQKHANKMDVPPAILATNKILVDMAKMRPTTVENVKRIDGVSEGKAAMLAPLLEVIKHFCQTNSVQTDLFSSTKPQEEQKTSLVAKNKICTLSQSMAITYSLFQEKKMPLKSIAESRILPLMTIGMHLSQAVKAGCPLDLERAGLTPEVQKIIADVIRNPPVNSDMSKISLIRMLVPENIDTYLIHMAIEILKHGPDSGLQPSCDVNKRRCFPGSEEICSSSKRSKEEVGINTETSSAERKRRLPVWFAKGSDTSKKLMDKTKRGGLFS
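Kinetic fluorescence helicase assay: unwinding of a quenched forked DNA duplex (100 nM final) with 2 mM ATP final raises red fluorescence (525/598 nm). Compounds sat 15 min at room temperature with 20 nM WRN beforehand.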
FEN1 inh-1: blocks human flap endonuclease 1. P39748. Recombinant FEN1 flap cleavage, fluorescence, 15 min. Potency, µM (doses to about 114 µM), for inactives: at the highest dose activity change, negative = inhibition, hits mostly inhibitors. 390,000 tested, 0.35% active; also: % is scaled to controls: 0 for no effect and ±100 for the full control effect; nearly all actives have a fitted effect of over 65% in size
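Enzyme 10 nM, 15 min RT preincubation with compound; start with substrate 50 nM final; reads at 0 and 15 min; qHTS titration, four-parameter Hill fit.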
FEN1 inh-2: FEN1 inhibition, cherry-pick retest; shares compounds with FEN1 inh-1; FEN1 flap cleavage, TAMRA/BHQ2 fluorogenic DNA substrate; Potency, µM, usual class: inhibitors; 880 tested, 79% active; also: nearly all actives have a fitted effect of over 60% in size
* hit, by the source's call; i = inactive; ? = inconclusive; . = no result shown; [ ] = dose if it differs, or a comment. Calls follow the shape of the dose curve; as a rule, active = well fitted curve in the direction sought with a large enough effect; inconclusive = small, poorly fitted or top-dose-only effect, or another doubt; inactive = no such curve, though single readings can be large; an effect the other way counts as inactive or inconclusive. Potency is read from the fitted curve at half-maximal effect.

SMILES	L3MBTL1 block	BLM helicase inh	RECQ1 helicase	WRN helicase inh	FEN1 inh-1	FEN1 inh-2
CCN(CC)CCCNC(=O)c1cc2c(-c3cccc(OC)c3)nn(C)c2s1	.	147.3%	.	53.6%	?	?
CCN1CCCC1CNC(=O)c1ccc2c(c1)NC(=O)/C(=C\c1ccc(OC)c(OC)c1)S2 (centres undefined)	.	-21.1%	.	?	?	37.9*
CSc1nc2c(c(=O)n1Cc1ccccc1)SC(C)C2 (centres undefined)	-2.5%	-2.2%	-0.5%	-13.1%	-11.8%	.
Cc1cccc(C)c1NC(=O)/C(C#N)=C/c1ccc(-c2ccc(C(=O)O)cc2)o1	.	-3.4%	.	-20.0%	3.9%	.
CCOC(=O)c1c(C)[nH]c(C)c1C(=O)COC(=O)c1ccc([N+](=O)[O-])s1	?	.	.	-4.1%[11.6 µM]	?	26.9*
COc1ccc(N2C(=O)C3C4C=CC(c5ccccc5)(C3C2=O)C2C(=O)N(c3ccc(OC)cc3)C(=O)C42)cc1 (centres undefined)	1.6%	-12.8%	i	-7.3%	0.7%	.
N#Cc1c(NC(=O)/C=C/c2ccco2)sc2c1CCCC2	-19.3%	-7.4%	-19.1%	?	3.7%	.
CC1(C)CC(N=c2cc(-c3ccccc3)oc3ccc(Cl)cc23)CC(C)(C)N1	.	162.2%	-8.0%	-30.8%	28.2µM*	19*
COc1ccc(C(=O)Nc2ccccc2C(=O)Nc2cccnc2)cc1	.	-0.3%	.	-3.6%	-14.6%	.
COc1cc2c(Cc3ccccc3)cncc2cc1O	.	.	.	-0.7%[11.6 µM]	2.2%	?
Cc1ccc(C2=NN=C(NC(=O)CSc3nc(C)cc(C)n3)SC2)cc1	-12.4%	0.3%	-10.5%	.	.	.
COc1ccc(/C=C/C(=O)NC(=S)Nc2cc([N+](=O)[O-])ccc2O)cc1OC	-19.4%	-18.8%	-10.9%	-11.8%[11.6 µM]	22.4µM*	60.1*
CCN(CCCNC(=O)c1cc2c(Cl)nc3ccccc3c2s1)Cc1ccccc1	.	113.3%	.	.	?	.
N#Cc1sc2nc(C3CC3)cc(-c3ccccc3)c2c1N	108.3%	-9.3%	-5.4%	-10.6%	-11.2%	.
Cc1ccc(NC(=O)CN2C(=O)N/C(=C\c3cccn3-c3ccc(C(=O)NC#N)cc3)C2=O)cc1	.	.	.	.	.	30.1*
CC(=O)Nc1ccc(SCC(CC(C)C)N2CCN(CC(C)C)CCC2=O)cc1 (centres undefined)	.	2.7%	i	.	8.9%	.
Cc1cccc(C(=O)NCCc2n[nH]c(=S)n2C)c1	-17.0%	-3.6%	11.0%	2.7%	-3.2%	.
O=C1CC(=O)N(Cc2cccs2)C(=O)N1	.	-0.2%	i	-0.4%	15.5%	.
CC(OC(=O)/C(C#N)=C/c1ccc(N(C)C)cc1)C(=O)N(C)c1ccccc1 (centres undefined)	19.6%	.	.	56.2µM*	50.1µM*	37.9*
CC(C)c1ccc(OCC(=O)N2CCc3ccccc3C2)cc1	2.3%	-4.8%	.	2.6%	2.6%	.
O=C(COC(=O)c1cccc2ccccc12)Nc1ncc(C(F)(F)F)cc1Cl	.	-3.0%	-10.8%	-5.7%	-8.6%	.
COc1ccccc1NC(=O)C(=O)N/N=C/c1cccs1	-21.6%	-9.4%	2.6%	-16.6%	31.6µM*	30.1*
Cc1ccc(/C=C2/Sc3ccccc3N(CC(=O)NCC3CCCO3)C2=O)cc1 (centres undefined)	.	-2.1%	.	-3.3%	-13.0%	.
O=C(COC(=O)/C=C/c1ccco1)Nc1ccccc1	?	-2.6%	-14.2%	1.7%[11.6 µM]	16.4%	.
O=C(NCCn1cc(SCc2ccc(Br)cc2)c2ccccc21)c1cccs1	.	-10.6%	.	.	0.9%	.
SMILES	L3MBTL1 block	BLM helicase inh	RECQ1 helicase	WRN helicase inh	FEN1 inh-1	FEN1 inh-2
COc1ccc(-c2nn(-c3ccccc3)cc2/C=C2/SC(=S)N(CCC(=O)O)C2=O)c(C)c1	-24.0%	?	.	-21.3%	?	67.5*
COc1ccc(Cn2c(C)nc3c(c2=O)c2nc4ccccc4nc2n3Cc2ccco2)cc1	.	.	.	8.44µM*	39.8µM*	?
CC(=O)Nc1sc2c(c1-c1ccc3nc[nH]c3c1)CCNC2	.	.	.	.	.	37.9*
Cc1ccc(NC(=O)C2CCN(S(=O)(=O)c3cccc4nonc34)CC2)cc1C	.	-8.6%	.	.	-2.6%	.
O=c1cc(-c2ccccc2)[nH]c2[nH]n(-c3ccccc3)c(=O)c12	-4.3%	-2.0%	0.6%	-20.7%	0.3%	.
CCOC(=O)CCNC(=O)N1CCCC(C(=O)c2ccc3c(c2)OCO3)C1 (centres undefined)	-4.0%	-7.1%	i	-4.4%	-10.3%	.
CCOC(=O)c1c(C)[nH]c(C)c1C(=O)COC(=O)/C=C/c1ccccc1[N+](=O)[O-]	-9.3%	.	.	-4.6%	-10.9%	.
CCN1CCN(c2cccc(Nc3nn4c(=O)c5ccccc5nc4s3)c2)CC1	.	.	.	.	.	?
CN(C)CCN(C)Cc1c2ccccc2c(CN(C)CCN(C)C)c2ccccc12	.	34.4%	.	?	50.1µM*	?
COc1ccc(/C=C2/SC(=O)N(CCC(=O)Nc3ccc(C)cc3)C2=O)cc1OC	-2.9%	2.7%	i	.	.	.
Fc1ccc(NC(=S)N2CCn3cccc3C2c2cccnc2)cc1 (centres undefined)	-10.0%	-12.2%	0.0%	4.6%	6.9%	.
CC(=O)c1ccc(S(=O)(=O)NCCCC(=O)N(C)Cc2ccc3c(c2)OCO3)cc1	-1.5%	.	.	-7.1%	15.7%	.
O=C(OCC(=O)N1CCc2ccccc21)c1ccc([N+](=O)[O-])o1	-3.2%	.	.	14.0%	?	8.49*
COc1ccc(Nc2nc(N3CCCCC3)c3ccccc3n2)cc1	-15.6%	-26.9%	?	-4.3%[57.1 µM]	-10.0%	.
O=C(c1ccc(-n2cccc2)cc1)N1CCOCC1	.	3.6%	-4.2%	1.2%	4.6%	.
CCCCNC(=O)COC(=O)c1c2c(nc3ccccc13)CCC2	.	?	.	?	-7.4%	.
C1=C(CCNc2ncnc3c2[nH]c2ccccc23)CCCC1	-13.8%	-2.9%	-23.9%	-26.7%	-28.4%	.
O=C(COC(=O)c1ccc([N+](=O)[O-])o1)NCc1ccc2c(c1)OCO2	-57.4%	.	.	15.0%	17.8µM*	7.57*
O=C(CCN1C(=O)/C(=C\c2cccs2)SC1=S)Nc1ccc(C(=O)O)cc1	.	-0.2%	.	0.7%[11.6 µM]	?	67.5*
CC/C=C\C/C=C\C/C=C\C/C=C\C/C=C\C/C=C\CCC(=O)NCC(=O)O	.	-10.1%	-7.5%	.	.	.
CSc1nc2[nH]c(=O)n(O)c(=O)c2n1Cc1ccccc1	.	.	.	6.4%[11.6 µM]	-104.8%	0.0213*
CN(Cc1cccs1)c1ncnc2ccc(-c3ccc4cnn(C)c4c3)cc12	.	.	.	.	.	33.8*
O=C(C1CCCCC1)N1C[C@@H](O)[C@H](n2cc(C3CC3)nn2)C[C@@H]1c1ccc(Cl)cc1	.	.	.	3.7%	.	.
Cc1cc(C)c2c(=O)n(CC(=O)Nc3ccc(Cl)cc3)sc2n1	.	-1.8%	-5.7%	0.5%	?	.
COC(=O)/C(C(C)=O)=C(\C=C\N(C)C)N(C)C	.	-2.1%	-2.2%	-7.9%	-0.1%	.
